Assay outcomes: PubChem, several laboratories
PGE2 EP2 inh: inhibitors of human EP2 prostaglandin E2 receptor. P43116. C6 glioma cells expressing human EP2, cAMP TR-FRET; cells stimulated with saturating PGE2. inhibition, % at 25 µM. actives 0.52% (n = 260,000). AID 1422;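 active = percent inhibition above 40 after rounding to a whole number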;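 note: rat C6 glioma host cells with rolipram phosphodiesterase inhibitor present; the protocol text gives 20 µM as final concentration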
Target sequence (P43116 whole entry, looked up): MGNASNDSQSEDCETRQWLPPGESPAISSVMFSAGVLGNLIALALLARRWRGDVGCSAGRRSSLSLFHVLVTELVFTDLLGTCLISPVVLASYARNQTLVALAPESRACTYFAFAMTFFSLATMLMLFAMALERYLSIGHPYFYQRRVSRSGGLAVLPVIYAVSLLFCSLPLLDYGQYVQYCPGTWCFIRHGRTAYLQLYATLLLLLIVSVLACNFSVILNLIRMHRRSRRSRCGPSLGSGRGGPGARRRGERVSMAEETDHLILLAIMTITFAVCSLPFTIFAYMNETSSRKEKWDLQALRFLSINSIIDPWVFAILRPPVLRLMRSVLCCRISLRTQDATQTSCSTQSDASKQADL
S1P3 antagonist: blocks the human S1P3 receptor; Q99500; CHO S1P3 NFAT-BLA reporter, FRET fluorescence, antagonist mode; inhibition, % at 4.98 µM; actives 0.27% (n = 170,000);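 active = inhibition above the plate cutoff, the mean inhibition of test wells on that plate plus 3 SD, cut at about 28% in these data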;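 note: cells challenged with S1P at its EC80 of 0.8 µM; blue over green emission ratio from cleaved BLA substrate after 4 h stimulation; 0% = S1P-stimulated wells and 100% = unstimulated DMSO-only wells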
S1P4 antagonist: blocks the human S1P4 receptor. inhibition, % at 4.98 µM. actives 0.26% (n = 220,000). S1P4-expressing cells, antagonist mode, reporter read-out; in the data active = inhibition above about 29%;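 note: 0% = wells stimulated with agonist and 100% = vehicle wells without agonist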
S1P4 ag: human S1P4 receptor agonism; AID 1509; actives 0.35% (n = 220,000); S1P4-expressing cell line, agonist reporter assay; O95977; activation, % at 4.98 µM; in the data active = activation above about 11%;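 note: 0% = DMSO vehicle and 100% = reference agonist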
INS promoter inh: TRM-6 insulin promoter activity inhibition | TRM-6 cells (human fetal islet line), insulin promoter-eGFP reporter, imaging; reporter expression induced with tamoxifen | inhibition, % at 2 µM | actives 0.9% (n = 130,000) | AID 1273;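 active = inhibition above the mean plus 3 SD, with well images judged a real hit on visual review, cut at about 60% in these data, passing the limit was not always enough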
EP2 modulator: modulates human prostaglandin E2 receptor EP2 signaling; actives 0.83% (n = 260,000); EP2-expressing cells, cAMP HTRF FRET, PGE2 co-stimulation; induction, % at 25 µM; AID 940; P43116;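 active = compounds whose cAMP rise, as percent of the full-agonist control response, exceeds 60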;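 note: rat C6 glioma line stably carrying human EP2 under a CMV promoter; the protocol text gives 20 µM as final concentration; 100% = response of wells given 1 µM PGE2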
An asterisk follows results filed as active. A selection: hits, their analogues and other compounds. The true share with any hit is near 2.4%.

Screening O=c1oc2ccccc2c(O)c1/C=C1\C=Nc2ccccc21 returned PGE2 EP2 inh 51.6*, S1P4 antagonist 10.6, S1P4 ag 0.3, INS promoter inh 28.0 and EP2 modulator -55.2.
O=c1[nH]c2ccc(S(=O)(=O)Nc3ccc(-c4nnc5n4CCCCC5)cc3)cc2o1 was read as PGE2 EP2 inh 8.0, S1P3 antagonist 65.8*, S1P4 antagonist -0.8, S1P4 ag -0.8 and EP2 modulator -1.5.
CCOC(=O)c1c(-c2ccccc2)csc1NC(=S)NC was read as PGE2 EP2 inh 18.9, S1P3 antagonist -3.5, S1P4 antagonist -5.1, S1P4 ag 1.1, INS promoter inh 25.9 and EP2 modulator 32.7.
Screening CCOC(=O)CCN(Cc1cccs1)S(=O)(=O)c1ccc(F)cc1 returned PGE2 EP2 inh 5.1, S1P4 antagonist -12.2, S1P4 ag 2.7 and EP2 modulator 43.1.
`S=c1nc(COc2ccccc2)[nH]c2ccccc12` gave PGE2 EP2 inh 18.7 and EP2 modulator 65.7*.
`CCC(c1nnnn1C1CCCC1)N(Cc1ccccc1)Cc1cc2cccc(C)c2[nH]c1=O` (stereo unspecified) gave PGE2 EP2 inh 25.3 and EP2 modulator 63.8*.
For O=C(CSc1ccccc1)NCc1cccnc1 the results were S1P4 antagonist -8.2, S1P4 ag -0.2 and EP2 modulator 18.6.
Screening Cc1ccc(CN2C(=O)C(C)Oc3ccc(C)cc32)cc1 (stereo unspecified) returned PGE2 EP2 inh 9.3 and EP2 modulator 82.9*.
For COc1ccc(C(=O)N2CCC(c3nc4ccccc4[nH]3)CC2)cc1 the results were PGE2 EP2 inh 9.4 and EP2 modulator -19.0.
Screening CCCCc1nc2ccccc2c(=O)n1NC(=O)c1c(O)c2ccccc2n(C)c1=O returned PGE2 EP2 inh 12.8, S1P3 antagonist -3.0, S1P4 antagonist -6.8, S1P4 ag 1.9, INS promoter inh 11.1 and EP2 modulator 13.8.
For O=C(Nc1nc(-c2ccc([N+](=O)[O-])cc2)cs1)c1c(F)cccc1F the results were PGE2 EP2 inh 8.1, S1P3 antagonist -0.9, S1P4 antagonist 3.9, S1P4 ag 4.4 and EP2 modulator -78.2.
`C[C@H]1C[C@@H]2[C@@H]3CCC4=CC(=O)C=C[C@@]4(C)[C@@]3(F)[C@H](O)C[C@@]2(C)[C@]1(O)C(=O)COP(=O)(O)O` gave PGE2 EP2 inh 41.6* and EP2 modulator 14.4.
Screening O=C(c1nccs1)C1CCN(C(=O)c2cc(F)cc(F)c2)CC1 returned EP2 modulator -6.7.
For COc1ccc(CCNC(=O)c2ccc(-c3ccccc3Cl)o2)cc1OC the results were PGE2 EP2 inh 62.3* and EP2 modulator -87.3.
Cc1cc(=S)c2cc(Br)ccc2[nH]1 was read as PGE2 EP2 inh 21.4 and EP2 modulator 66.2*.
Screening Cc1occc1C(=O)Nc1nn[nH]n1 returned PGE2 EP2 inh 13.4, S1P4 antagonist 8.1, S1P4 ag -0.2, INS promoter inh 91.9* and EP2 modulator 23.8.
CC(=O)c1c(C)[nH]c(C(=O)Nc2nc(-c3ccc(Cl)cc3)cs2)c1C was read as PGE2 EP2 inh 40.6*, S1P3 antagonist -5.6, S1P4 antagonist 6.1, S1P4 ag 1.4, INS promoter inh 33.3 and EP2 modulator -52.5.
For Cc1c(-c2nc(-c3ccc(C(C)(C)C)cc3)no2)n(C)oc1=O the results were PGE2 EP2 inh 7.2, S1P3 antagonist 12.3, S1P4 antagonist -8.0, S1P4 ag 1.0 and EP2 modulator 72.5*.
COC(=O)c1c(NC(=O)c2ccco2)sc2c1C(C(=O)OC)CC2 (stereo unspecified) was read as PGE2 EP2 inh 15.2, S1P3 antagonist 54.5*, S1P4 antagonist -14.6, S1P4 ag 1.1 and EP2 modulator 23.9.
COc1ccc(C(C)=O)cc1CSc1nc2ccccc2c(=O)n1-c1ccccc1 was read as PGE2 EP2 inh 7.0, S1P3 antagonist -21.5, S1P4 antagonist -13.0, S1P4 ag -0.3 and EP2 modulator 64.0*.
`CCCNC(=S)N(Cc1cc2c(C)cc(C)cc2[nH]c1=O)C1CCCCC1` gave PGE2 EP2 inh 5.5 and EP2 modulator 60.7*.
For O=C(O)CSc1nc2ccccc2s1 the results were PGE2 EP2 inh 6.8, S1P3 antagonist -14.6, S1P4 antagonist 7.7, S1P4 ag 1.5 and EP2 modulator -8.1.
COCCNC(=S)N(CCO)Cc1cc2c(C)ccc(C)c2[nH]c1=O was read as PGE2 EP2 inh 8.8 and EP2 modulator 18.8.
Screening CC1CC(C)CN(C(=O)COc2ccc([N+](=O)[O-])cc2Cl)C1 (stereo unspecified) returned PGE2 EP2 inh -0.8, S1P3 antagonist -0.2, S1P4 antagonist -11.2, S1P4 ag 1.8 and EP2 modulator 10.8.
COCCCN(Cc1ccccn1)Cc1nc(-c2ccc(C(F)(F)F)cc2)no1 was read as PGE2 EP2 inh 7.1 and EP2 modulator -12.2.
`O=C(NC1CCCCC1)C(c1ccncc1)N(CC1CCCO1)C(=O)C(F)(F)F` (stereo unspecified) gave PGE2 EP2 inh 12.4, S1P3 antagonist -0.1, S1P4 antagonist 12.9, S1P4 ag -0.7, INS promoter inh 90.0* and EP2 modulator -52.5.
For Cc1n[nH]c(C)c1Cc1c(F)cccc1Cl the results were PGE2 EP2 inh -2.3, S1P3 antagonist 6.8, S1P4 antagonist -9.8, S1P4 ag 1.9 and EP2 modulator 86.5*.
Screening c1ccc(-c2nc(N3CCOCC3)c3ccccc3n2)nc1 returned PGE2 EP2 inh 11.2, S1P3 antagonist 17.4, S1P4 antagonist 6.3, S1P4 ag -0.4 and EP2 modulator 2.9.
For O=[N+]([O-])c1ccc(-c2nnc(-c3ccccc3)c(NCCCO)n2)cc1 the results were PGE2 EP2 inh 5.9, S1P3 antagonist -4.7, S1P4 antagonist -5.9, S1P4 ag -1.0, INS promoter inh -29.4 and EP2 modulator 13.3.
Screening C=CCn1c(COc2ccccc2OC)n[nH]c1=S returned PGE2 EP2 inh 10.8 and EP2 modulator 16.4.
